High-throughput results as filed in PubChem.
HCMV inh: blocks human cytomegalovirus replication; HFF cells, HCMV-luciferase reporter, 72 h; active compounds read low; 4.5% of 410,000 active; activity change, negative = inhibition, % at 57.5 µM; in the data active = activity change below about -60%; inconclusive = no clear call, values can overlap the other calls; inactive = above about -39%
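Two-dose cell screen: HFF monolayers treated with compounds and infected with luciferase-expressing HCMV at 1 PFU/cell, 72 h at 37C, then lysed for luciferase measurement.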
Shiga toxin inh: blocks Shiga toxin action in Vero cells. Vero cells, Shiga toxin protein synthesis inhibition reporter. inhibition, % at 38.7 µM. 9.2% of 290,000 active; in the data active = inhibition mostly above about 28%, no sharp cut-off; inactive = mostly below about 43%
HCV inh: inhibitors of hepatitis C virus infection. Huh7.5.1 HCVcc-Cre infection, luciferase reporter, 44 h. Potency, µM (top dose mostly 41.8 µM), usual class: inhibitors. 3.4% of 340,000 active. AID 651820
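Cells (1,000/well) were plated 4 h before compound, then infected with HCVcc-Cre virus (~0.5 moi). After 44 h further culture, infection was read as luciferase luminescence following a 15 min substrate incubation at room temperature.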
Pf growth 48h: P. falciparum growth inhibition at 48 hours (one generation) | P. falciparum luciferase growth in erythrocytes, 48 h | 5.9% of 310,000 active | AID 504832 | Potency, µM (doses to about 28.7 µM), usual class: inhibitors
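A one-generation exposure of luciferase-tagged malaria parasites in RPMI 1640/Albumax erythrocyte culture, 37 C and 5% CO2. Inhibition is inferred from decreased luminescence after adding detection reagent.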
Pf growth 96h: P. falciparum growth inhibition at 96 hour, primary screen for plastid delayed-death inhibitors; 6.9% of 320,000 active; P. falciparum luciferase reporter growth, 96 h; Potency, µM (doses to about 28.7 µM), actives largely listed as inhibitors; AID 504834
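Cell-based qHTS: luciferase-tagged P. falciparum in erythrocytes (2% hematocrit, 0.05% parasitemia final) incubated with compounds for 96 hours, 37 C, 5% CO2; luciferase detection reagent then added and luminescence measured.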
Cycloheximide cs: affects cycloheximide protein synthesis inhibition readout, counter-screen; 12% of 300,000 active; AID 2314; cell reporter, cycloheximide protein synthesis inhibition counterscreen; max response, %; in the data active = max response mostly above about 13%, no sharp cut-off; inactive = mostly below about 14%; note: read at 38.3 µM for the half of the compounds with a filed dose
Numbers stand for hits; – = inactive; ? = inconclusive; · = no result given; + = active, no number; ! = not confirmed by another sample. Most compounds without a hit are left out; they make up all but 21% or so of the library. Unless noted, calls come from the whole dose curve; as a rule, active = well fitted inhibition curve with a large enough effect; inconclusive = small, poorly fitted or top-dose-only effect, or another doubt; inactive = no such curve, though single readings can be large or run the other way.

SMILES | HCMV inh | Shiga toxin inh | HCV inh | Pf growth 48h | Pf growth 96h | Cycloheximide cs
CSCCC(NC(=O)c1cccc([N+](=O)[O-])c1)c1nc2ccccc2[nH]1 (stereo not given) | – | – | – | ? | ? | –
CCN(CC)C(=O)Cn1cc(SCC(=O)Nc2cccc(F)c2)c2ccccc21 | – | · | · | · | · | ·
COc1ccc(C2CC(c3ccccc3O)=NN2C(=O)c2ccccc2)cc1OC (stereo not given) | – | – | – | 6.57µM | 4.15µM | –
CCc1c(C)nc2ccc(Br)cc2c1SCCC#N | -83 | – | ? | – | – | –
CC(C)(C)c1ccc(C(=O)NNC(=O)CCc2ccccc2)cc1 | – | · | – | · | · | ·
C=Cn1ccnc1P(=S)(c1ccc2c(c1)c1ccccc1n2CC)c1nccn1C=C | ? | – | ? | 2.9µM | – | –
CCOC(=O)c1sc2cccc(F)c2c1S(=O)(=O)N1CCN(c2cccc(Cl)c2)CC1 | – | · | · | · | · | ·
CCCCc1ccc(NC(=O)C(=O)NCCN2CCN(Cc3ccc([N+](=O)[O-])cc3)CC2)cc1 | -60.2 | – | ? | ? | ? | –
Cc1cc(N2CCOCC2)nc2ccc(NC(=O)CCC(=O)N3CCN(c4ccc(F)cc4)CC3)cc12 | – | – | ? | ? | ? | –
C/C(=N\NC(=O)c1ccc2c(c1)OCCO2)c1ccccc1 | – | 52 | – | – | – | 21
COc1cc(/C=C(/C#N)c2ccccc2)ccc1Oc1ccc([N+](=O)[O-])cn1 | – | – | ? | 4.7µM | 0.93µM | –
COC(=O)CCC(=O)OC1(C)C(=O)C=C2C=C(C3CC3)N(CC3CC3)C=C2C1=O (stereo not given) | – | – | – | 10µM | 4.1µM | –
O=C(Cn1ccc2ccccc2c1=O)Nc1ccc2c(c1)OCO2 | – | – | – | – | ? | –
O=C(Nc1ccccc1)Nc1ncc(C(F)(F)F)cc1Cl | – | · | · | · | · | ·
CCOc1ccc(Cc2nccc3cc(OCC)c(OCC)cc23)cc1OCC | · | · | · | ? | 4.05µM | ·
COC(=O)c1c(NC(=O)C2CC2)sc2c1CCCC2 | – | – | 10µM | – | – | –
Nc1nc(N)c2ncc(C(=O)CCc3ccccc3)nc2n1 | – | – | – | – | – | –
Cc1ccc(NC(=O)CN2CCSc3ccc(S(=O)(=O)N4CCCC4)cc32)cc1C | – | · | · | · | · | ·
CC(CNC(=S)Nc1cc(F)cc(F)c1)CSc1ccc(Cl)cc1 (stereo not given) | – | – | – | – | ? | –
O=C(O)/C=C/C(=O)Nc1ccc(S(=O)(=O)Nc2nccs2)cc1 | – | – | – | – | 1.7µM | –
CC(C)(C)C(=O)NC(=S)NNC(=O)c1ccc(-c2ccccc2)cc1 | · | – | 6.3µM | ? | – | –
N#Cc1c(NC(=S)NC(=O)Cc2cccs2)sc2c1CCCCC2 | – | – | – | – | – | –
O=[N+]([O-])c1ccc(C2=NN(CCO)C(=Nc3ccc(OC(F)(F)F)cc3)SC2)cc1 | – | – | ? | – | – | –
COc1ccccc1/C=C/C=N/NC(=O)c1ccco1 | – | 78 | – | 12µM | ? | 32
NC(=O)c1cc(-c2ccccc2)nc(N2CCOCC2)n1 | – | – | 5µM | ? | – | –
SMILES | HCMV inh | Shiga toxin inh | HCV inh | Pf growth 48h | Pf growth 96h | Cycloheximide cs
CN(CC(=O)Nc1ccc(Cl)cc1)C(=O)CCc1c[nH]c2ccccc12 | – | – | – | – | – | –
CC(=O)Nc1ccc2c(c1)Cc1c(F)cccc1-2 | – | · | 10µM | · | · | ·
O=C(NCCCN1CCN(c2ccccc2F)CC1)C1CC(=O)N(C2CCCC2)C1 (stereo not given) | – | – | – | · | 12µM | –
CC1(C)CC[C@@]23CC[C@]4(C)[C@@](OC2=O)(C3C1)[C@H]1O[C@H]1C1[C@@]2(C)CC[C@H](O)C(C)(C)C2CC[C@]14C (stereo not given in full) | · | · | – | · | · | ·
Oc1ccc(C2CNCc3sccc32)cc1O (stereo not given) | – | · | ? | 13µM | ? | ·
Cc1ccc(C(=O)Nc2ccc3c(c2)N(C)C(=O)c2ccccc2S3)cc1F | -91 | · | · | · | · | ·
CC(C)NC(=O)c1cc2c(=O)n3ccccc3nc2s1 | – | – | – | – | – | –
COC(=O)CCC(=O)OC1(C)C(=O)C=C2C=C(C3CC3)N(C3CCCC3)C=C2C1=O (stereo not given) | – | – | – | ? | 7.4µM | –
O=C(/C=C/c1ccc(Br)cc1)NC1CCCCCC1 | – | 62 | – | – | – | 17
Oc1ccccc1CNCCCN1CCOCC1 | – | · | ? | – | ? | –
CN(C)S(=O)(=O)c1ccc(F)c(C(=O)Nc2ccccc2C(=O)NC2CC2)c1 | – | · | – | ? | ? | ·
COc1ccc(-n2nc(C(=O)NCC(=O)NC3CCCCCC3)c3ccccc3c2=O)cc1OC | – | – | – | ? | ? | –
O=C(Nc1cc(C(F)(F)F)ccc1N1CCCCC1)c1cccc([N+](=O)[O-])c1 | -76.8 | – | ? | 14.7µM | ? | –
CCCNC(=O)C(NS(=O)(=O)c1ccc2c(c1)c(=O)n(C)c(=O)n2C)c1ccccc1 (stereo not given) | – | – | – | · | ? | 15
COc1cc(/C=C2/CCC/C(=C\c3cc(O)c(OC)c(Cl)c3)C2=O)cc(Cl)c1O | -100 | – | 11µM | ? | 0.13µM | –
O=C(c1ccco1)N1CCN(c2ncnc3c(-c4ccccc4)nsc23)CC1 | – | – | 22.4µM | – | · | –
Cc1cccc(NC(=S)NNc2ncc(C(F)(F)F)cc2Cl)c1 | ? | – | 11µM | – | ? | –
Cc1ccc(CNC(=O)c2cccc(-n3cnc4cccnc43)c2)cc1 | – | · | · | · | · | ·
CCCNC(=O)NC(=O)CN1C(=O)NC(C)(c2ccc(C)cc2)C1=O (stereo not given) | – | – | – | – | 13µM | –
O=C(Cn1c(=O)n(Cc2ccc(C(=O)NCc3ccc4c(c3)OCO4)cc2)c(=O)c2ccccc21)Nc1ccc(F)cc1F | ? | – | · | · | · | –
Cc1cccc(CSc2cn(CC(=O)N3CCCCC3)c3ccccc23)c1 | – | · | · | · | · | ·
CC(=O)COc1cccc2ccc(/C=C/c3ccc(Br)s3)nc12 | – | 36 | 11µM | – | ? | –
CCOc1ccc(-c2ccc(SCC(=O)NCC3CCCO3)nn2)cc1 (stereo not given) | – | – | – | – | – | 37
COc1ccc(Nc2nc(N)nc(CSC(=S)N3CCN(c4ccccc4)CC3)n2)cc1 | ? | – | ? | ? | 12µM | –
O=C(Cn1cnc2ccccc2c1=O)Nc1ccc2c(c1)OCO2 | – | + | – | – | – | 56
SMILES | HCMV inh | Shiga toxin inh | HCV inh | Pf growth 48h | Pf growth 96h | Cycloheximide cs
NC(=O)c1ccccc1OCC(=O)Nc1ccc2c(c1)CCC2 | – | · | – | – | – | ·
Cc1ccccc1Cc1c(C)nc2c(C(=O)NCc3ccc4c(c3)OCO4)cnn2c1C | – | – | · | ? | ? | –
O=C(COC(=O)c1cccnc1Cl)NCc1ccc2c(c1)OCO2 | – | – | – | – | – | –
Cc1cc(C)n2nc(C(=O)NCCc3ccccc3)nc2n1 | – | 92 | – | · | – | 68
CNc1ccc(C(=O)OCC(=O)NCc2ccc3c(c2)OCO3)cc1[N+](=O)[O-] | – | · | – | – | – | ·
CC(=O)Nc1ccc(NC(=O)C(C)OC(=O)/C=C/c2cn(-c3ccccc3)nc2-c2cccnc2)cc1 (stereo not given) | -94.1 | – | ? | – | – | –
OC(CNCc1ccc(Cl)cc1)(c1ccccc1)c1ccc(F)cc1 (stereo not given) | – | – | – | 13µM | ? | –
COc1cc(OC)c(N(C)S(=O)(=O)c2cccc(C(=O)NCc3cccs3)c2)cc1Cl | – | · | · | · | · | ·
Cc1ccc2nc(SCCC#N)nc(C)c2c1 | – | – | 10µM | – | · | –
Cc1ccc2nc(SCC(=O)N3c4ccccc4CC3C)c(C)cc2c1 (stereo not given) | – | – | – | · | ? | –
